NPC1 promoter act: qHTS Assay for NPC1 Promoter Activators. AID 485313, 2010. 320,000 compounds, 2.4% hits. Potency, µM (series often up to 9.22 µM), for inactives: top-dose activation, most hits filed as activators. Huh7 NPC1 promoter luciferase reporter, 24 h; also: % of control where 0% means no effect; nearly all actives have a fitted effect of over 60% in size
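Luciferase expression driven by the NPC1 promoter was measured in stably transfected Huh7 cells after a 24 h compound incubation, using a luciferase reagent and a luminescence read.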
Rab9 promoter act: qHTS Assay for Rab9 Promoter Activators; Huh7 Rab9 promoter-luciferase reporter, luminescence, 24 h; Potency, µM (top dose mostly 9.22 µM), for the others: at the highest dose activation, negative = inhibition, usual class: activators; 320,000 compounds, 2.8% hits; also: % of control where 0% means no effect; nearly all actives have a fitted effect of over 60% in size
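Huh7 cells stably carrying Rab9 promoter–luciferase reporter, plated 1500 cells/well, compound added after 2 h and incubated 24 h at 37 °C; luciferase luminescence then read after 10 min with detection reagent.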
ELG1 genotox: qHTS screen for small molecules that induce genotoxicity in human embryonic kidney (HEK293T) cells expressing luciferase-tagged ELG1; HEK293T ELG1-luciferase reporter, luminescence, 16 h; Potency, µM (doses to about 46 µM), for inactives: at the top dose activity change, positive = activation, actives largely listed as activators; 330,000 compounds, 1.3% hits; also: % of control where 0% means no effect; nearly all actives have a fitted effect of over 60% in size
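Genotoxicity was scored as increased ELG1-luciferase reporter signal, measured by ONE-Glo luminescence (30 min, room temperature). Compound or vehicle exposure of the HEK293T reporter cells lasted 16 hr at 37°C.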
KinaseGlo FLuc: Counterscreen for Luciferase (Kinase-Glo TM) Inhibition | Luciferin 4-monooxygenase (Photuris pensylvanica), Q27757 | Kinase-Glo luciferase, ATP luminescence, 8 min | Potency, µM (titrated, usually from 38.3 µM), for the others: top-dose activity change, negative = inhibition, usual class: inhibitors | 200,000 compounds, 0.28% hits; also: % is scaled to controls: 0 for no effect and ±100 for the full control effect; nearly all actives have a fitted effect of over 60% in size
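Inhibition of Kinase-Glo luciferase light generation was assessed at 10 uM ATP in pH 7.2 imidazole buffer, with luminescence measured after eight minutes at ambient temperature.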
FLuc modulator: qHTS profiling assay for firefly luciferase inhibitor/activator using purifed enzyme and Km concentrations of substrates (counterscreen for miR-21 project) | Luciferin 4-monooxygenase (Photinus pyralis), P08659 | purified FLuc, Km substrates, luminescence inhibition | Potency, µM (highest dose often 57.5 µM), without a hit: at the top dose activity change, negative = inhibition, most hits filed as inhibitors | 360,000 compounds, 6.9% hits | AID 588342, 2011;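 also: plate controls were vehicle for no effect and reference inhibitor for full effect; nearly all actives have a fitted effect of over 55% in size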
Target sequence (P08659 whole entry, looked up): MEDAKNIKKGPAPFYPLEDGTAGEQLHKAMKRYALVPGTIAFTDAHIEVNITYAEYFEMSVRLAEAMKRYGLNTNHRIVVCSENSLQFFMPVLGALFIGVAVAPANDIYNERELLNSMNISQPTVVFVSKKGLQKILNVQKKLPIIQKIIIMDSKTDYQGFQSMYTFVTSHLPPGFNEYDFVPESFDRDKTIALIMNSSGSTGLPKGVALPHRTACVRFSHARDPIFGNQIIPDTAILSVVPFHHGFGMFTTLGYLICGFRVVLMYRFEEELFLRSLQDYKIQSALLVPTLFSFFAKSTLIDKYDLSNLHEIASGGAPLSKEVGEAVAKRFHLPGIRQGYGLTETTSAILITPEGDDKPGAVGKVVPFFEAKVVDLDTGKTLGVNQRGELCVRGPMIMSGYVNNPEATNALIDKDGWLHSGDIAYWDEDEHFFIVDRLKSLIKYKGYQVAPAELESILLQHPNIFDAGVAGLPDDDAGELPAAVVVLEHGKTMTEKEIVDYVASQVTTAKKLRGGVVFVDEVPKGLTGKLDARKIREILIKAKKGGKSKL
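Biochemical qHTS of compounds, final roughly 60 µM downward over six points, against 10 nM purified firefly luciferase using Km concentrations of substrates (10 uM D-luciferin, 10 uM ATP) in Tris acetate pH 7.5 buffer; luminescence output.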
SMN2 splice up: qHTS Assay for Enhancers of SMN2 Splice Variant Expression; Potency, µM (top dose mostly 46.1 µM), for inactives: at the highest dose activity change, positive = activation, most hits filed as activators; 210,000 compounds, 2.8% hits; HEK293 SMN2-luciferase splicing reporter, luminescence, 30-36 h; also: % of control where 0% means no effect; nearly all actives have a fitted effect of over 55% in size
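HEK293 cells carry an SMN2 minigene-luciferase reporter in which exon 7 inclusion puts luciferase in frame. Cells were seeded at 2000 cells/well, attached for 10-12 hours, then exposed to compounds for 30-36 hours at 37C before ONE-Glo luminescence.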
* marks the source's active call; other numbers are inactive results; ? = inconclusive; / = not tested or not shown; [ ] = dose if it differs, or a comment. This is a sample that favours compounds with a hit; in the whole collection about 7.5% have one here. Calls follow the shape of the dose curve; as a rule, active = well fitted curve in the direction sought with a large enough effect; inconclusive = small, poorly fitted or top-dose-only effect, or another doubt; inactive = no such curve, though single readings can be large; an effect the other way counts as inactive or inconclusive. Potency is read from the fitted curve at half-maximal effect.

SMILES	NPC1 promoter act	Rab9 promoter act	ELG1 genotox	KinaseGlo FLuc	FLuc modulator	SMN2 splice up
Cc1cccc(-n2ncc3c(N(CCO)CCO)ncnc32)c1	3.2µM*	3.5µM*	?	-1%	15µM*	14µM*
Cc1cccc(-n2ncc3c(N(C)C4CCCCC4)ncnc32)c1	-11%	-8%	0.46µM*	/	0.17µM*	/
CC(=O)NN1C(=O)/C(=C2/Sc3ccc(Cl)cc3N2C)SC1=S	6%	11%[1.84 µM]	13%	/	-7%	/
Cc1ccc(C)c(-c2nc3cc(N)ccc3o2)c1	20%	?	10µM*	-5%	13µM*	11µM*
O=C(Cc1ccccc1[N+](=O)[O-])OCC(=O)c1c[nH]c2ccccc12	?	?	13%	/	11µM*	/
COc1cccc(NC(=O)CCc2nnc3n(CC(C)C)c(=O)c4ccccc4n23)c1	/	/	/	/	4%	-1%
CC(=O)Oc1ccc(/C=N/NC(=O)c2ccc(N(C)S(=O)(=O)c3ccccc3)cc2)cc1	-3%	-2%	-5%	/	15µM*	/
O=C(Nc1ccccn1)c1cccc(S(=O)(=O)N2CCc3ccccc3C2)c1	-2%	-1%	0%	/	4%	/
Nc1cccc(B(O)O)c1	/	/	/	-6%	/	-11%
CCOc1ccc(/C=C/c2nc3ccccc3n2S(=O)(=O)c2ccc(Br)cc2)cc1	/	/	/	/	0.85µM*	2.8µM*
Cc1ccc(NC(=O)COc2cccc(C)c2C)cc1S(=O)(=O)N1CCCCCC1	-1%	-5%	?	/	2%	/
CCC(=O)Nc1cccc(-c2cc3ccccc3oc2=O)c1	?	?	?	0%	12µM*	-37%
O=C(/C=C/c1cccc(Cl)c1)NCCCN1CCOCC1	-2%	0%	-5%	/	2%	/
CCC1CCC(C(=O)NC(C(=O)Nc2cccc(OC)c2)C(C)C)CC1 (centres undefined)	/	/	/	/	1%	4%
Cc1cc(C)n2nc(SCC(=O)Nc3cc(Cl)ccc3C)nc2n1	/	/	/	/	-7%	1%
NC(=O)NNC1=Nc2cccc3cccc1c23	-12%	0%	-6%	-3%	2%	-4%
CC(C)NC(=O)c1sc(=S)n2c1[nH]c(=O)c1ccc(C(=O)NCCc3ccc(Cl)cc3)cc12	-2%	-3%	-5%	/	?	/
COc1ccc(OCc2cc(/C=N\NC(=O)c3ccccc3)ccc2OC)cc1	?	?	?	/	12µM*	/
COc1ccc2nc(C)cc(N/N=C/c3cccc(OC)c3O)c2c1	-4%	0%	5%	/	17µM*	/
Cc1nc2scc(C)n2c(=O)c1S(=O)(=O)NCC1CCN(Cc2ccc(F)cc2)CC1	-1%	6%	-4%	/	3%	/
Cc1ccc2nc(-c3ccc(Cl)c(NC(=O)c4ccc(Br)o4)c3)oc2c1	/	/	/	/	?	-8%
Cc1cccc(NC(=O)c2ccc(S(=O)(=O)N3CCCCC3)cc2)c1	-1%	18%	-6%	/	-7%	/
CC(C)(C)c1ccc(C(=O)N2CCCC2)s1	-7%	19%	?	/	15µM*	/
CCOCCCNc1ncnc2c1cnn2-c1ccc(C)c(C)c1	/	/	/	/	11µM*	/
CCCn1c(C)nc2c(N3CCOCC3)nc(C)nc21	/	/	/	-2%	/	-23%
SMILES	NPC1 promoter act	Rab9 promoter act	ELG1 genotox	KinaseGlo FLuc	FLuc modulator	SMN2 splice up
Cc1sc(NC(=O)CSC2=NCCS2)nc1-c1ccccc1	1%	0%	-5%	2%	-15%	-21%
Cn1c(=N)n(CC(=O)c2ccccc2)c2ccccc21	3.2µM*	1.1µM*	0.37µM*	/	1.2µM*	/
COc1ccc(CNC(=O)C2CCN(S(=O)(=O)c3ccc4c(c3)CC(C)N4C(=O)C3CC3)CC2)cc1 (centres undefined)	-3%	-6%	-9%	/	1%	/
O=[N+]([O-])c1cccnc1N/N=C/c1ccccc1O	-4%	?	?	2µM*	?	-51%
O=C(c1ccc2nc(N3CCOCC3)sc2c1)N1CCCC1	1%	2%	14%	-4%	3%	-15%
CCCc1cc(=O)[nH]c(SC(C)C(=O)N2c3ccccc3CC2C)n1 (centres undefined)	-1%	-3%	-1%	/	-2%	/
CC1(C)CC(NC(=O)c2sc3cc(Cl)ccc3c2Cl)CC(C)(C)N1	-5%	-6%	7%	-1%	0%	-30%
NS(=O)(=O)c1ccc(N/N=C/C=C/c2ccccc2[N+](=O)[O-])cc1	?	?	?	/	17µM*	/
O=C(COC(=O)c1cccc(F)c1)Nc1ccc2c(c1)OCCO2	3%	9%	6%	/	1.9µM*	/
Cc1cc2nc(-c3cccnc3SCC(=O)NCc3ccco3)[nH]c2cc1C	4µM*	3.2µM*	?	11µM*	0.95µM*	13µM*
CN(CCc1ccc(Cl)c(Cl)c1)CCN1CCCCCC1	/	/	/	0%	/	5%
O=C(NCc1ccco1)/C(=C/c1cccc(C(F)(F)F)c1)c1nc2ccccc2[nH]1	-3%	-7%	-3%	2%	4%	-81%
CCC(=O)Nc1nc(C)c(-c2csc(Nc3ccc(C(=O)O)cc3)n2)s1	-3%	7%	0%	/	17µM*	/
Cc1cccc(N(CC(=O)NCCSCc2cccc(Cl)c2)S(=O)(=O)c2ccccc2)c1C	/	/	/	/	-2%	-19%
CCCN(C(=O)c1ccco1)c1nnc(-c2ccccc2C)s1	21%	?	?	-3%	12µM*	/
COC(=O)c1nc(NC(=S)NC(=O)c2cccs2)sc1C	?	?	?	/	11µM*	/
Fc1ccc(Nc2nc(SCc3cccc(F)c3)nc3ccccc23)cc1	/	/	/	/	1%	/
CN(C)c1cccc(C(=O)NC2CCCCCC2)c1	?	3.2µM*	18µM*	-1%	13µM*	13µM*
COc1cc(NC(=O)CCC(=O)Nc2ccc3nc(N4CCOCC4)cc(C)c3c2)cc(OC)c1OC	24%	16%	6%	/	15µM*	/
Cc1nc2cc(NC(=O)c3ccc(Br)s3)ccc2s1	0.4µM*	0.32µM*	?	/	0.48µM*	/
O=C(/C=C/c1ccccc1)NCCc1ccccc1	-4%	29%	21µM*	/	19µM*	/
COc1ccc(C2=CC(c3ccccc3Cl)n3nc(-c4ccc(C)cc4)nc3N2)cc1 (centres undefined)	/	/	/	/	-7%	-8%
O=C(CSC(=S)N1CCN(c2ccccc2)CC1)Nc1nc(-c2ccccc2)c(-c2ccccc2)o1	-2%	0%	-1%	-2%	2%	0%
